The values that follow come from PubChem BioAssay (NCATS).

Results filed as inconclusive are left out. Unmarked numbers belong to inactive results. Activity calls are given as the source filed them. The call rests on the fitted dose curve; in most records, active means well fitted inhibition curve with a large enough effect; inconclusive means small, poorly fitted or top-dose-only effect; inactive means flat fitted curve, though single readings scatter.
Potency means the concentration at half of the fitted maximal effect.

In the first experiment the test system is 7G8. The experiment in a line: qHTS profiling for inhibitors of Plasmodium falciparum proliferation (AID 504749). Further: nearly all actives have a fitted effect of over 60% in size.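 On activity, negative = inhibition: 0% = DMSO vehicle and full inhibition = artemisinin control.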 Particulars: P. falciparum in erythrocytes, SYBR Green DNA, 72 h; series mostly up to 28.7 µM; activity, negative = inhibition: at the top concentration. In short, it runs like this:
(§1)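 Fluorescence of SYBR Green-bound parasite DNA, read at 485/535 nm, served as the growth measure. Infected erythrocytes were cultured with compound 72 h; artemisinin (0.29 uM) and DMSO wells defined the normalization range.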
Turning to `CN(C)[C@H]1C(=O)C(C(=O)NCN2CCCC2)=C(O)[C@]2(O)C(=O)C3=C(O)c4c(O)cccc4[C@](C)(O)[C@H]3C[C@H]12`, the “activity, negative = inhibition” value is -24.7%.
Turning to `C[C@]12CC[C@H]3c4ccc(O)cc4CC[C@@H]3[C@H]1CC[C@@H]2OC(=O)CCC1CCCC1`, the Potency is 4.47 µM (active).
As to `Cc1cn([C@H]2C[C@H](N=[N+]=[N-])[C@H](CO)O2)c(=O)[nH]c1=O`, the “activity, negative = inhibition” value was 1.85%.
`O=C(O)[C@@H](S)[C@H](S)C(=O)O`: the Potency was 5.01 µM (active).
`CC(C)(C)NC[C@@H](O)c1ccc(O)c(CO)n1`: the “activity, negative = inhibition” value is 3.29%.
Regarding `NS(=O)(=O)c1cc2c(cc1Cl)N[C@H](Cc1ccccc1)NS2(=O)=O`, the “activity, negative = inhibition” value was -23.1%.

Another experiment concerns AA1029. The experiment is described as above. The following applies: P. falciparum in erythrocytes, SYBR Green DNA, 72 h; series mostly up to 28.7 µM; activity, negative = inhibition: at the top concentration. An outline of the steps: as §1
Consider `CN(C)[C@H]1C(=O)C(C(=O)NCN2CCCC2)=C(O)[C@]2(O)C(=O)C3=C(O)c4c(O)cccc4[C@](C)(O)[C@H]3C[C@H]12`, for which the “activity, negative = inhibition” value was -9.95%.
Same read-out and setting: as for `C[C@]12CC[C@H]3c4ccc(O)cc4CC[C@@H]3[C@H]1CC[C@@H]2OC(=O)CCC1CCCC1`, the figure is -6.82%; as for `Cc1cn([C@H]2C[C@H](N=[N+]=[N-])[C@H](CO)O2)c(=O)[nH]c1=O`, 6.34%.
On to `O=C(O)[C@@H](S)[C@H](S)C(=O)O`, for which the Potency is 10 µM (active).
For `CC(C)(C)NC[C@@H](O)c1ccc(O)c(CO)n1`, the “activity, negative = inhibition” value was 1.91%.
`NS(=O)(=O)c1cc2c(cc1Cl)N[C@H](Cc1ccccc1)NS2(=O)=O`: the “activity, negative = inhibition” value was 7%.
